TSHR antagonist: blocks TSH signaling through the human TSH receptor; P16473; TSHR-expressing cells, TSH-stimulated cAMP HTRF, 2 h; stronger effect = lower value; activity change, negative = inhibition, % at 11.5 µM; 330,000 compounds, 0.2% hits;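 active means activity change below a set negative limit, meaning inhibition stronger than a set level, cut at about -70% in these data; inconclusive means activity change between two set negative limits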; further: on the % scale 0 is the no-effect control and ±100 the full control effect
Target sequence (P16473 whole entry, looked up): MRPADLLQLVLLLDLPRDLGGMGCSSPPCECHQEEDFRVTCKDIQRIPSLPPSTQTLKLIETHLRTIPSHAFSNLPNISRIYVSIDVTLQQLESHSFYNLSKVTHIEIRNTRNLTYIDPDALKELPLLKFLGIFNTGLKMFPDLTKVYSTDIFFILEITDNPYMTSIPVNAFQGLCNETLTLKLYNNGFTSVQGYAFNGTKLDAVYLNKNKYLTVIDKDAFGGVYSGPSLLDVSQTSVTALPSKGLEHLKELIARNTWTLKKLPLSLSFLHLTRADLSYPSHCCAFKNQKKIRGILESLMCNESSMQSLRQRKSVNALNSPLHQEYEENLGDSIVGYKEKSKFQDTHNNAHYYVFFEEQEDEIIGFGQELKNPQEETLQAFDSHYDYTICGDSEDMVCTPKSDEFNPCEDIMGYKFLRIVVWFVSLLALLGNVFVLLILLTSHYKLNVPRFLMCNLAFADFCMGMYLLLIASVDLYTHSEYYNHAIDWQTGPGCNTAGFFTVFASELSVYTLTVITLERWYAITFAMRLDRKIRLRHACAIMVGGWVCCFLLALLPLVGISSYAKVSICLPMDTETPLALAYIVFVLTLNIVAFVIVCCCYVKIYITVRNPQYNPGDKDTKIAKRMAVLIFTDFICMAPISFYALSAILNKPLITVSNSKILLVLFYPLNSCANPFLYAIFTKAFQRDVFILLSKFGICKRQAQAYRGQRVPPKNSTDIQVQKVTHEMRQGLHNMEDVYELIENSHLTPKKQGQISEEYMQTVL
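Inhibition of cAMP made by TSHR-expressing cells under TSH stimulation (4nM final, EC80; 2 h, 37 deg C) is quantified with a one-step lysis HTRF kit, anti-cAMP cryptate versus cAMP-d2.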
CCT chaperon mod: cytosolic chaperonin activity modulation; purified chaperonin ATPase assay, HTRF ADP detection, 30 min; activity change, % (concentration not given with the values), hits read low; 360,000 compounds, 0.3% hits; AID 651819; in the data active means activity change below about -30%; further: on the % scale 0 is the no-effect control and ±100 the full control effect
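ATPase activity: ADP formed was measured by HTRF Transcreener (665/615 nm ratio) after 30 min at 37 deg C with 10 uM ATP. Compounds screened at one 76 uM concentration against 40 or 20 nM TRiC in Tris pH 7.4/KCl/MgCl2/DTT buffer.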
TCR activator: T cell receptor activation. primary human leukocytes, anti-CD3, IL-2 HTRF, 48 h. Potency, µM (titrated, usually from 9.22 µM), for the others: at the top dose activation of IL-2 secretion, most hits filed as activators. 330,000 tested, under 10 active. AID 504894; active means well fitted activation curve with a large enough effect; inconclusive means small, poorly fitted or top-dose-only effect, or another doubt; inactive means no such curve, though single readings can be large or run the other way; further: % of control where 0% means no effect
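Human primary leukocytes + a-CD3 beads + cpd, 48 hr; IL-2 in supernatant by HTRF (ex 320nm / em 665nm). No co-stimulatory signal supplied.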
Akt phos inh: blocks phosphorylation of Akt; activity change, % for hits at 50 µM; 360,000 compounds, 0.32% hits; Neuro2A IGF-stimulated pAkt S473 HTRF, 20 min; stronger effect = lower value; in the data active means activity change below about -80%; inconclusive means mostly about -51% to -80%; further: on the % scale 0 is the no-effect control and ±100 the full control effect
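Neuro2A cells in DMEM with 0.5% FBS, overnight at 37 deg C, given compound at single 50 µM final, then IGF (6 nM final) for 20 min at 37 deg C. Lysed; phospho-Akt Ser473 by HTRF after 24 h, 665/615 ratio.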
* hit, by the source's call; i = inactive; ? = inconclusive; . = not tested or not shown; [ ] = remark or other dose. Sampled rows, rich in hits. Any-hit rate of the full collection: about 0.74%.

SMILES	TSHR antagonist	CCT chaperon mod	TCR activator	Akt phos inh
CCOc1ccc(/C=N/NC(=O)c2nnn(-c3nonc3N)c2-c2ccc(OCC)cc2)cc1	4	-3	6%[46.1 µM]	i
COc1ccc(NS(=O)(=O)c2ccc(N)c(C(=O)O)c2)cc1	-3	-1	-4%	-115%*
Cc1cccc(NC(=O)C2CCCN(C(=O)Nc3ccccc3)C2)c1C (stereo not given)	0	1	11%	-110%*
COc1cc(/C=C\C(=O)OCn2nnc3ccccc3c2=O)cc(OC)c1OC	-14	-36*	1%	i
C(=N\n1cnnc1)/c1cccc(OCCOc2ccccc2)c1	-13	-84*	-10%	i
Cc1ccc(S(=O)(=O)N2CCN(C(=O)N(C)C)CC2)cc1C	-1	-52*	2%	i
NS(=O)(=O)c1ccc(CNS(=O)(=O)c2cc(Cl)ccc2Cl)cc1	0	-38*	8%	i
COC(=O)c1[nH]c2ccc(C)cc2c1NS(=O)(=O)c1ccc(F)cc1	34	-1	-3%	-119%*
Cc1ccc(-c2noc(CCCC(=O)NC3CCCCC3)n2)cc1	-6	-2	-1%	i
COc1cccc(N2CCN(c3ncnc4c3[nH]c3ccccc34)CC2C)c1 (stereo not given)	-100*	.	5%[46.1 µM]	.
Cc1ccc(S(=O)(=O)NCC2CCC(C(=O)NCc3ccc4c(c3)OCO4)CC2)cc1 (stereo not given)	1	1	-2%	i
Cc1sc2ncnc(N3CCC(C(=O)Nc4nc(-c5ccc(F)cc5)cs4)CC3)c2c1C	-25	0	-5%	i
CN1C(C(=O)N2CCc3ccccc3C2)=CC(c2ccc(F)cc2)=NS1(=O)=O	-3	0	12%	i
O=C1C(=O)N(CC2CCCO2)C(c2ccccc2[N+](=O)[O-])/C1=C(/O)c1ccccc1 (stereo not given)	5	-49*	-1%	i
C/C(=N\NC(=O)c1cc(C)oc1C)c1ccc(C)c([N+](=O)[O-])c1	-11	0	-5%	i
O=C(CCC(=O)c1ccc(F)cc1)NC1CCCN(Cc2ccccc2F)C1 (stereo not given)	7	-2	.	i
Cn1c(O)c(N=NC(=O)c2ccccc2O)c2ccccc21	-1	-4	0%	i
Cc1ccc(N(C(=O)c2csnn2)C(C(=O)NCc2ccccc2)c2ccccn2)cc1 (stereo not given)	5	0	1%	i
CCn1cc(C(=O)NC(C)C23CC4CC(CC(C4)C2)C3)cn1 (stereo not given)	0	-2	18%[46.1 µM]	i
CCOP(=O)(c1c(F)c(F)c(F)c(F)c1F)C(O)c1ccccc1 (stereo not given)	-2	-13	-3%	-116%*
COc1ccc(NS(=O)(=O)NC(=O)c2c[nH]c3ccccc23)cc1	-7	-1	-2%	.
Cc1ccc2nc(C)cc(C(=O)OCC(=O)Nc3cccnc3Cl)c2c1	-6	1	-16%	i
CCOc1ccccc1NC(=O)CSc1nc(N)c(C#N)cc1C#N	-7	-2	6%	-96%*
COc1cccc2ccc(CC(O)(c3ccccc3)c3ccccc3)nc12	.	-52*	.	i
Cc1ccccc1S(=O)(=O)Cc1ccc(C(=O)N2CC(C)CC(C)C2)o1 (stereo not given)	8	-1	4%	i
SMILES	TSHR antagonist	CCT chaperon mod	TCR activator	Akt phos inh
O=C(O/N=C/c1ccc2c(c1)OCO2)c1ccc([N+](=O)[O-])cc1	9	-31*	1%	i
CC(C)(C)C(=O)/C=C(\N)c1ccncc1	-3	3	-3%	-101%*
CCOc1ccc(N(CC(=O)NCc2ccc(OC)cc2)C(=O)CCC(=O)Nc2nccs2)cc1	-4	-3	4%	i
CCOCCCNC(=O)C(c1ccc(OC)cc1)N(Cc1cccs1)C(=O)c1ccccc1O (stereo not given)	-4	-2	-1%	i
Cc1cc(C)n(C(=O)/C(C#N)=N/Nc2cc(Cl)cc(Cl)c2)n1	-82*	-2	5%	i
Cc1ccc(C)n1C1CCS(=O)(=O)C1 (stereo not given)	-1	-4	6%	i
CC1CCc2c(nc3nc[nH]n3c2=O)C1 (stereo not given)	6	-1	-1%	-102%*
COc1ccccc1N1CCN(C(=O)CN2C(=O)c3cccc4cccc(c34)C2=O)CC1	-8	0	-1%	i
O=C(CN(C(=O)c1csnn1)c1ccccc1)NCCc1ccccc1	5	1	-6%	i
NC(=O)C(C1=CCCCC1)c1ccccc1 (stereo not given)	.	0	-16%	i
O=C(Nc1nnc2n1CCS2)c1ccco1	-6	-73*	1%	i
O=C(CCCSc1ccccc1)Nc1nc(-c2ccccn2)cs1	-12	3	2%	-106%*
COc1cc(C(=O)OCC(=O)N2CCOCC2)c([N+](=O)[O-])cc1OC	8	0	-2%	i
Cc1ccccc1-n1c(-c2ccc(Cl)cc2)cnc1SCC(=O)NC1CCS(=O)(=O)C1 (stereo not given)	-5	0	-11%[46.1 µM]	i
Cn1c(=O)c([N+](=O)[O-])c(Cl)c2ccccc21	-83*	0	-7%	i
CCOc1ccc(C(=O)OCc2nnc(-c3cccs3)o2)cc1OC	1	-72*	1%	i
COC(=O)c1cc(Br)ccc1NC(=O)Nc1ccccc1	3	-1	2%[46.1 µM]	i
CC(C)(C)OC(=O)N[C@H](/C=C/c1ccccc1)C(=O)OC(C)(C)C	18	-5	9%	i
Cc1ccc(OCc2nnc(SCC(=O)c3ccccc3)n2-c2ccccc2)cc1	3	-56*	-5%[46.1 µM]	i
Cc1ccc(CCC(=O)Nc2ccc(C#N)cc2)o1	11	-103*	8%	.
CCOC(CCNC(=O)c1cn(CC(C)C)c(=O)c2c1c1ccccc1n2C)OCC	3	-2	-4%	i
O=C(CN1C(=O)C2C3C=CC(C3)C2C1=O)NCc1ccccc1 (stereo not given)	2	-3	-4%	i
CSc1nc(-c2ccccc2)nn1S(=O)(=O)c1ccccc1	15	-50*	5%[46.1 µM]	i
Cc1c(NC(=O)COC(=O)c2ccc(O)cc2)c(=O)n(-c2ccccc2)n1C	34	-5	-12%	i
COc1ccc(/C(N)=C/C(=O)C(C)(C)C)cc1	-17	-1	0%	i
SMILES	TSHR antagonist	CCT chaperon mod	TCR activator	Akt phos inh
COc1ccccc1N1CCN(C(=O)c2cc3n(n2)C(C(F)(F)F)CC(c2ccco2)N3)CC1 (stereo not given)	4	-1	-4%	-107%*
CSc1cccc(N2CC(C(=O)N(Cc3nnc(-c4ccccc4Cl)o3)C3CC3)CC2=O)c1 (stereo not given)	37	2	-5%	i
CCN(C(=O)COc1cc(=O)n(C)c2ccccc12)c1cccc(Cl)c1	0	-55*	7%	.
Cc1ccc2nc(Cl)c(C3CC(c4ccco4)=NN3C(=O)CCCC(=O)O)cc2c1 (stereo not given)	-9	-109*	-2%	i
CCC1CCCCN1CCCNC(=O)Cn1ncn2nc(-c3ccc(OC)cc3)cc2c1=O (stereo not given)	7	0	1%	i
COc1ccc(NS(=O)(=O)c2cn(C)cn2)cc1Cl	-142*	1	-3%	i

Assay outcomes as filed in PubChem.
